Laboratory results from PubChem BioAssay.
A number with no mark means an inactive call. Active and inactive are the calls of the source. Rule as the data show it: active = inhibition above about 36%; inactive = the rest.

system: transactivating tegument protein VP16 (Human herpesvirus 1); assay: VP16 transactivation reporter inhibitors, counter-screen for SRC2 inhibitor project, cell-based, luminescence, single concentration (AID 652007); conditions: cell-based VP16 transactivation luciferase reporter, at 8.9 µM, hits give high values

Structure (SMILES) | inhibition
COc1ccc(/C=C2\SC(=S)N(CCCC(=O)Nc3ccc(O)cc3)C2=O)cc1 | 52.4% (active)
CCCN1C(=O)C2C(C(=O)Nc3cccc(OC)c3)C3C=CC2(O3)C1C(=O)NC1CCCCC1 (stereo not given) | -13.7%
Cc1ccc(NC(=O)c2nc(S(=O)(=O)Cc3ccccc3)ncc2Cl)cc1 | 56.5% (active)
CN=C1CC(SC)=C1c1ccc(C)cc1 | -10.3%
Cc1cc(-c2ccccc2)n(-c2cc(N/N=C/c3ccccc3O)ncn2)n1 | -0.63%
CCC1CSC(Nc2ccc(C(=O)/C=C/c3ccc(OC)c(OC)c3)cc2)=N1 (stereo not given) | 12.8%
CCOC(=O)Cc1ccc(NC(=O)c2ccc(C(C)(C)C)cc2)cc1 | -47.1%
COc1ccc(NC(=O)c2cccc(N3C(=O)c4cccc([N+](=O)[O-])c4C3=O)c2)cc1 | -32.3%
CN1CCN(c2nc3ccccc3nc2C(C#N)S(=O)(=O)c2ccccc2)CC1 (stereo not given) | 10.5%
Cc1ccc(CS(=O)(=O)c2ncc(Cl)c(C(=O)Nc3nnc(C(C)C)s3)n2)cc1 | 27.3%
CN1Cc2sc(NC(=S)NC(=O)c3ccccc3)c(C#N)c2CC1(C)C | 20.5%
CCOC(=O)CN(C)C(=O)CCc1nnc(-c2ccc(-c3ccccc3)cc2)o1 | -17.7%
CCOc1ccc(NC(=O)c2ccccn2)cc1 | -15.2%
CCc1ccc(/C=C2\SC(=S)N(CCCC(=O)NC3=NCCS3)C2=O)cc1 | 41.6% (active)
Cc1ccc2sc(N(CCCN(C)C)C(=O)CCS(=O)(=O)c3ccccc3)nc2c1C | 1.51%
